A number with no mark means an inactive call. The source made the active and inactive calls. Calls follow the shape of the dose curve; as a rule, active = well fitted curve in the direction sought with a large enough effect in the repeat runs; inconclusive = weak or mixed curves; inactive = flat fitted curve, though single readings scatter.
Test: qHTS assay to test for compound auto fluorescence at 590 nm (red) in HEK293 cell free culture (AID 720683)
Conditions: cell-free medium autofluorescence, Ex540/Em590 red; series mostly up to 91.3 µM; fluorescence, % of fluorescent control: at the top concentration
Outline: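 Red-channel autofluorescence of compounds in culture medium (DMEM, 10% FBS), no cells, measured at 540/590 nm. Rose Bengal sodium is the reference fluorophore for equivalence.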
% is scaled to controls: 0 for no effect and ±100 for the full control effect.

Row | SMILES | fluorescence, % of fluorescent control | outcome
1 | CCC1(CCC(C)C)C(=O)NC(=O)NC1=O | 0.419% | –
2 | C=CCN1C[C@H](C)N([C@H](c2ccc(C(=O)N(CC)CC)cc2)c2cccc(OC)c2)C[C@H]1C | 0.26% [at 46 µM] | –
3 | O=C(NC(=O)c1cc(F)c(F)cc1Cl)Nc1cc(F)ccc1N1CCC(C(=O)O)CC1 | 0.158% [at 46 µM] | –
4 | [Cl-].[Cl-].[Hg+2] | – | inactive
5 | CC(=O)OC(c1ccccc1)C(Cl)(Cl)Cl (stereo unspecified) | 0.0746% | –
6 | Cc1ncc(C[n+]2csc(CCO)c2C)c(N)n1 | – | inactive
7 | CN1CC[C@]23c4c5ccc(O)c4O[C@H]2[C@@H](O)C=C[C@H]3[C@H]1C5 | 0.179% | –
8 | Nc1c(Br)cc(Br)c2c1C(=O)c1ccccc1C2=O | -0.754% [at 18.6 µM] | –
9 | CCC(C)(C)O | 0.0349% | –
10 | CC(C)(C)N(NC(=O)c1ccc(Cl)cc1)C(=O)c1ccccc1 | 0.0362% | –
11 | O=[N+]([O-])c1cc(Cl)c(Cl)cc1Cl | -0.376% | –
12 | CN(C)c1ccc(N=O)cc1 | – | inactive
13 | CC1(C)[C@H](C(=O)O[C@H](C#N)c2cccc(Oc3ccccc3)c2)[C@@H]1C=C(Br)Br | – | inactive
14 | CC(=O)NNc1ccccc1 | -0.0499% | –
15 | CCCN(CCOc1c(Cl)cc(Cl)cc1Cl)C(=O)n1ccnc1 | – | inactive
16 | Nc1ccccc1C(=O)OCCc1ccccc1 | – | inactive
17 | O=C(O)COc1cc(Cl)c(Cl)cc1Cl | – | inactive
18 | NP(N)(=O)NC(=O)c1ccc(F)cc1 | 0.171% [at 46 µM] | –
19 | CN1C(=O)CN=C(c2ccccc2)c2cc([N+](=O)[O-])ccc21 | -0.0674% [at 46 µM] | –

Row | SMILES | fluorescence, % of fluorescent control | outcome
20 | O=S(=O)(c1ccccc1)c1ccccc1 | -0.153% | –
21 | CCNC(=O)NC(=O)/C(C#N)=N/OC | -0.0171% | –
22 | O=C(O)CCCOc1ccc(Cl)cc1Cl | – | inactive
23 | C[Si](Cn1cncn1)(c1ccc(F)cc1)c1ccc(F)cc1 | – | inactive
24 | C[C@]12C=CC3=C4CCC(=O)C=C4CC[C@H]3[C@@H]1CC[C@@H]2O | 0.357% | –
25 | FC(Cl)(Cl)C(F)(Cl)Cl | -0.0392% [at 95.7 µM] | –
26 | O=C(O)C(F)(F)C(F)(F)C(F)(F)C(F)(F)C(F)(F)C(F)(F)C(F)(F)C(F)(F)F | 0.061% | –
27 | CCC1(C2=NCCN2)Cc2ccccc2O1 (stereo unspecified) | 0.631% [at 46 µM] | –
28 | O=C(O)C(O)C(O)C(=O)O (stereo unspecified) | -0.0621% | –
29 | Nc1ccc2c(c1)Cc1ccccc1-2 | -0.0404% | –
30 | CC(Oc1cc(Cl)c(Cl)cc1Cl)C(=O)O (stereo unspecified) | 0.147% | –
31 | CN1C[C@H](C(=O)N[C@]2(C)O[C@@]3(O)[C@@H]4CCCN4C(=O)[C@H](Cc4ccccc4)N3C2=O)C=C2c3cccc4[nH]cc(c34)C[C@H]21 | – | inactive
32 | C=C(C)C(=O)OCCCCOC(=O)C(=C)C | -0.187% | –
33 | Cc1ccc(N)c(C)c1 | – | inactive
34 | COP(=O)(OC)OC(Br)C(Cl)(Cl)Br (stereo unspecified) | – | inactive
35 | CC[N+]1(CCOC(=O)C(O)(c2ccccc2)c2ccccc2)CCCCC1 | 0.265% [at 46 µM] | –
36 | O=CC=O | – | inactive
37 | C[CH2][Hg][S]c1ccccc1C(=O)O | – | inactive
38 | O=P(OCC(Br)CBr)(OCC(Br)CBr)OCC(Br)CBr (stereo unspecified) | – | inactive

Test: qHTS assay to test for compound auto fluorescence at 590 nm (red) in HepG2 cell free culture (AID 720684)
Conditions: cell-free medium autofluorescence, red 540/590 nm; series mostly up to 91.3 µM; fluorescence, % of Rose Bengal: at the top concentration
Outline: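 No cells present: MEM + 10% FBS only. Compound pinned in, red label read (540/590 nm). Activity = fluorescence equivalent to Rose Bengal sodium.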

Row | SMILES | fluorescence, % of Rose Bengal | outcome
39 | CCC1(CCC(C)C)C(=O)NC(=O)NC1=O | 0.212% | –
40 | C=CCN1C[C@H](C)N([C@H](c2ccc(C(=O)N(CC)CC)cc2)c2cccc(OC)c2)C[C@H]1C | -0.0717% [at 46 µM] | –
41 | O=C(NC(=O)c1cc(F)c(F)cc1Cl)Nc1cc(F)ccc1N1CCC(C(=O)O)CC1 | 0.08% [at 46 µM] | –
42 | [Cl-].[Cl-].[Hg+2] | – | inactive
43 | CC(=O)OC(c1ccccc1)C(Cl)(Cl)Cl (stereo unspecified) | 0.0199% | –
44 | Cc1ncc(C[n+]2csc(CCO)c2C)c(N)n1 | – | inactive
45 | CN1CC[C@]23c4c5ccc(O)c4O[C@H]2[C@@H](O)C=C[C@H]3[C@H]1C5 | 0.209% | –
46 | Nc1c(Br)cc(Br)c2c1C(=O)c1ccccc1C2=O | -0.122% [at 18.6 µM] | –
47 | CCC(C)(C)O | 0.215% | –
48 | CC(C)(C)N(NC(=O)c1ccc(Cl)cc1)C(=O)c1ccccc1 | -0.0166% | –
49 | O=[N+]([O-])c1cc(Cl)c(Cl)cc1Cl | -0.244% | –
50 | CN(C)c1ccc(N=O)cc1 | – | inactive
51 | CC1(C)[C@H](C(=O)O[C@H](C#N)c2cccc(Oc3ccccc3)c2)[C@@H]1C=C(Br)Br | – | inactive
52 | CC(=O)NNc1ccccc1 | -0.191% | –
53 | CCCN(CCOc1c(Cl)cc(Cl)cc1Cl)C(=O)n1ccnc1 | – | inactive
54 | Nc1ccccc1C(=O)OCCc1ccccc1 | – | inactive
55 | O=C(O)COc1cc(Cl)c(Cl)cc1Cl | – | inactive
56 | NP(N)(=O)NC(=O)c1ccc(F)cc1 | 0.31% [at 46 µM] | –
57 | CN1C(=O)CN=C(c2ccccc2)c2cc([N+](=O)[O-])ccc21 | -0.253% [at 46 µM] | –

Row | SMILES | fluorescence, % of Rose Bengal | outcome
58 | O=S(=O)(c1ccccc1)c1ccccc1 | 0.164% | –
59 | CCNC(=O)NC(=O)/C(C#N)=N/OC | 0.108% | –
60 | O=C(O)CCCOc1ccc(Cl)cc1Cl | – | inactive
61 | C[Si](Cn1cncn1)(c1ccc(F)cc1)c1ccc(F)cc1 | – | inactive
62 | C[C@]12C=CC3=C4CCC(=O)C=C4CC[C@H]3[C@@H]1CC[C@@H]2O | -0.003% | –
63 | FC(Cl)(Cl)C(F)(Cl)Cl | 0.25% [at 95.7 µM] | –
64 | O=C(O)C(F)(F)C(F)(F)C(F)(F)C(F)(F)C(F)(F)C(F)(F)C(F)(F)C(F)(F)F | 0.0319% | –
65 | CCC1(C2=NCCN2)Cc2ccccc2O1 (stereo unspecified) | -0.058% [at 46 µM] | –
66 | O=C(O)C(O)C(O)C(=O)O (stereo unspecified) | -0.0205% | –
67 | Nc1ccc2c(c1)Cc1ccccc1-2 | 0.056% | –
68 | CC(Oc1cc(Cl)c(Cl)cc1Cl)C(=O)O (stereo unspecified) | 0.0149% | –
69 | CN1C[C@H](C(=O)N[C@]2(C)O[C@@]3(O)[C@@H]4CCCN4C(=O)[C@H](Cc4ccccc4)N3C2=O)C=C2c3cccc4[nH]cc(c34)C[C@H]21 | – | inactive
70 | C=C(C)C(=O)OCCCCOC(=O)C(=C)C | -0.13% | –
71 | Cc1ccc(N)c(C)c1 | – | inactive
72 | COP(=O)(OC)OC(Br)C(Cl)(Cl)Br (stereo unspecified) | – | inactive
73 | CC[N+]1(CCOC(=O)C(O)(c2ccccc2)c2ccccc2)CCCCC1 | -0.0032% [at 46 µM] | –
74 | O=CC=O | – | inactive
75 | C[CH2][Hg][S]c1ccccc1C(=O)O | – | inactive
76 | O=P(OCC(Br)CBr)(OCC(Br)CBr)OCC(Br)CBr (stereo unspecified) | – | inactive
